# Results reported in PMC11062922 (Nature Chemical Biology, 2023).
# Like-named read-outs stand apart in the source and are kept apart here.
# Key:
# Set-up in all cases: species or system human, MV4-11 + K-562 + COLO205 + SK-N-BE2 + OVCAR-8
# [1] = system: ADK; conditions: read-out: apparent Kd, n = 1
# [2] = system: PIK3CB; conditions: read-out: apparent Kd; compound concentrations:100 nM and 1000 nM (sheet 'Samples'); n = 1
# [3] = system: PIK3CD; conditions: read-out: apparent Kd; compound concentrations:100 nM and 1000 nM (sheet 'Samples'); n = 1
# [4] = system: RIOK2; conditions: read-out: apparent Kd, n = 1
# [5] = system: COX5A; conditions: read-out: apparent Kd; compound concentrations: 100 nM and 1000 nM (sheet 'Samples'), CATDS: 0.19729380709152999; n = 1
# [6] = system: MAP2K2; conditions: read-out: apparent Kd, compound concentrations: 100 nM and 1000 nM (sheet 'Samples'), n = 1
# [7] = system: NQO1; conditions: read-out: apparent Kd, compound concentrations: 100 nM and 1000 nM (sheet 'Samples'), n = 1
# [8] = system: RAN; conditions: read-out: apparent Kd; compound concentrations: 100 nM and 1000 nM (sheet 'Samples'), CATDS: 0.206069741930102; n = 1
# [9] = system: ADRBK1; conditions: read-out: apparent Kd, n = 1
# [10] = system: AKT1; conditions: read-out: apparent Kd, n = 1
# [11] = system: MAP2K3; conditions: read-out: apparent Kd; compound concentrations:100 nM and 1000 nM (sheet 'Samples'); n = 1
# [12] = system: MAPK10; conditions: read-out: apparent Kd; compound concentrations:100 nM and 1000 nM (sheet 'Samples'); n = 1
# [13] = system: MAPK11; conditions: read-out: apparent Kd; compound concentrations:100 nM and 1000 nM (sheet 'Samples'); n = 1
# [14] = system: MAPK9; conditions: read-out: apparent Kd; compound concentrations:100 nM and 1000 nM (sheet 'Samples'); n = 1
# [15] = system: MAPKAPK2; conditions: read-out: apparent Kd; compound concentrations:100 nM and 1000 nM (sheet 'Samples'); n = 1
# [16] = system: AKT2; conditions: read-out: apparent Kd; compound concentrations: 100 nM and 1000 nM (sheet 'Samples'), CATDS: 4.5438239597783502E-2; n = 1
# [17] = system: CAMK4; conditions: read-out: apparent Kd; compound concentrations: 100 nM and 1000 nM (sheet 'Samples'), CATDS: 3.6966464107036197E-2; n = 1
# [18] = system: CSNK1A1; conditions: read-out: apparent Kd; compound concentrations: 100 nM and 1000 nM (sheet 'Samples'), CATDS: 3.77728763052241E-2; n = 1
# [19] = system: EPHA7; conditions: read-out: apparent Kd; compound concentrations: 100 nM and 1000 nM (sheet 'Samples'), CATDS: 3.8645316072732999E-2; n = 1
# [20] = system: ILK; conditions: read-out: apparent Kd; compound concentrations: 100 nM and 1000 nM (sheet 'Samples'), CATDS: 0.14244785973502599; n = 1
# [21] = system: MAP2K1; conditions: read-out: apparent Kd; compound concentrations: 100 nM and 1000 nM (sheet 'Samples'), CATDS: 0.14670729977766001; n = 1
# [22] = system: MAP2K4; conditions: read-out: apparent Kd; compound concentrations: 100 nM and 1000 nM (sheet 'Samples'), CATDS: 0.186744219541462; n = 1
# [23] = system: MCM5; conditions: read-out: apparent Kd; compound concentrations: 100 nM and 1000 nM (sheet 'Samples'), CATDS: 3.88707631057994E-2; n = 1
# [24] = system: MYLK3; conditions: read-out: apparent Kd; compound concentrations: 100 nM and 1000 nM (sheet 'Samples'), CATDS: 3.9755051907905598E-2; n = 1
# [25] = system: NNT; conditions: read-out: apparent Kd; compound concentrations: 100 nM and 1000 nM (sheet 'Samples'), CATDS: 5.0059398656859502E-2; n = 1
# [26] = system: PRKCI; conditions: read-out: apparent Kd; compound concentrations: 100 nM and 1000 nM (sheet 'Samples'), CATDS: 3.7397105483333901E-2; n = 1
# [27] = system: PYGL; conditions: read-out: apparent Kd; compound concentrations: 100 nM and 1000 nM (sheet 'Samples'), CATDS: 3.7417156320033999E-2; n = 1
# [28] = system: STK11; conditions: read-out: apparent Kd; compound concentrations: 100 nM and 1000 nM (sheet 'Samples'), CATDS: 4.1841672980442002E-2; n = 1
# [29] = system: STK26; conditions: read-out: apparent Kd; compound concentrations: 100 nM and 1000 nM (sheet 'Samples'), CATDS: 3.6848584126752397E-2; n = 1
# [30] = system: TP53RK; conditions: read-out: apparent Kd; compound concentrations: 100 nM and 1000 nM (sheet 'Samples'), CATDS: 4.1477973818590801E-2; n = 1
# [31] = system: VDAC3; conditions: read-out: apparent Kd; compound concentrations: 100 nM and 1000 nM (sheet 'Samples'), CATDS: 3.7908226064931903E-2; n = 1
# [32] = compound concentrations:100 nM and 1000 nM (sheet 'Samples')
compound,measurement,setting,value
O=c1cc(N2CCOCC2)nc2n(Cc3cccc4ccccc34)ccn12 [GSK2333389A],potency estimated from few doses,[1]; [32],0.889 µM
same,potency estimated from few doses,[2],0.0161 µM
same,potency estimated from few doses,[3],0.214 µM
same,potency estimated from few doses,[4]; [32],1.89 µM
COc1ccc(Nc2nccc(NCCNC(=O)Nc3ccccc3F)n2)cc1 [GSK1379901A],potency estimated from few doses,"[1]; compound concentrations: 100 nM and 1000 nM (sheet 'Samples'), CATDS: 0.22973332446561601",1.22 µM
same,potency estimated from few doses,[5],1.63 µM
same,potency estimated from few doses,[6]; CATDS: 0.19454488197691899,1.68 µM
same,potency estimated from few doses,[7]; CATDS: 0.179031281586436,2.01 µM
same,potency estimated from few doses,[8],1.49 µM
C[C@@H](Cn1ncnn1)Nc1ncc2cc(Oc3ccc(F)cc3F)c(=O)n(C)c2n1 [RO5067310-000],potency estimated from few doses,[9]; [32],2.27 µM
same,potency estimated from few doses,[10]; [32],1.75 µM
same,potency estimated from few doses,[11],1.77 µM
same,potency estimated from few doses,[12],0.424 µM
same,potency estimated from few doses,[13],0.0309 µM
same,potency estimated from few doses,[14],0.265 µM
same,potency estimated from few doses,[15],0.00325 µM
COc1cc2ncn(-c3cc(OCc4ccccc4C(F)(F)F)c(C(C)=O)s3)c2cc1OC [GSK1030059A],potency estimated from few doses,"[9]; compound concentrations: 100 nM and 1000 nM (sheet 'Samples'), CATDS: 0.14381840818805",0.132 µM
same,potency estimated from few doses,"[10]; compound concentrations: 100 nM and 1000 nM (sheet 'Samples'), CATDS: 4.3697981842120898E-2",1.3 µM
same,potency estimated from few doses,[16],1.18 µM
same,potency estimated from few doses,[17],2.08 µM
same,potency estimated from few doses,[18],1.95 µM
same,potency estimated from few doses,[19],1.82 µM
same,potency estimated from few doses,[20],0.134 µM
same,potency estimated from few doses,[21],0.128 µM
same,potency estimated from few doses,[6]; CATDS: 4.5160118472274198E-2,1.19 µM
same,potency estimated from few doses,[22],0.0895 µM
same,potency estimated from few doses,[23],1.79 µM
same,potency estimated from few doses,[24],1.67 µM
same,potency estimated from few doses,[25],0.933 µM
same,potency estimated from few doses,[7]; CATDS: 4.7880082762824801E-2,1.04 µM
same,potency estimated from few doses,[26],2.01 µM
same,potency estimated from few doses,[27],2 µM
same,potency estimated from few doses,"[4]; compound concentrations: 100 nM and 1000 nM (sheet 'Samples'), CATDS: 4.6117723123063198E-2",1.13 µM
same,potency estimated from few doses,[28],1.45 µM
same,potency estimated from few doses,[29],2.1 µM
same,potency estimated from few doses,[30],1.49 µM
same,potency estimated from few doses,[31],1.93 µM
